Data published in PubChem BioAssay AID1159580 (chemical genetic matrix, 2015).
Several values for one entry are separate records, joined by “and”; a condition that tells them apart may be missing. Equal values may be shown once. The campaign covered roughly 5,500 compounds. About 2,000 (36%) were called active. Another 18% or so got no clear call; they are omitted. Cut-off read from the data, not from the text of the source: active = normalized growth mostly below about 0.91 (no sharp cut-off); inconclusive = no clear call, values can overlap the other calls; inactive = mostly above about 0.92. The list shows a part of the results.

Experiment: chemical genetic growth profiling, strain panel (AID 1159580);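 note: tested at 20 µM; growth read once vehicle control cultures reached saturation at 30 °C; 1 = growth at the plate median or of vehicle wells; lower values mean less growth of the strain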
Conditions: S. cerevisiae deletion strains, growth OD

Measured: normalized growth

CCN1CCCC(OC(=O)C(c2ccccc2)c2ccccc2)C1 (stereo not drawn)
inactive: locus YAL021C, strain ccr4, active compounds read low 0.978 | locus YAL026C, strain drs2, active compounds read low 0.99 | locus YAL030W, strain snc1, active compounds read low 0.989 | locus YBL061C, strain skt5, active compounds read low 0.982 | locus YBR009C, strain hhf1, active compounds read low 0.992 | locus YBR021W, strain FUR4, active compounds read low 1.03 | locus YBR023C, strain chs3, active compounds read low 0.973 | locus YBR171W, strain sec66, active compounds read low 0.99 | locus YBR229C, strain ROT2, active compounds read low 1.01 | locus YBR231C, strain swc5, active compounds read low 0.989 | locus YBR279W, strain paf1, active compounds read low 0.998 | locus YCL011C, strain gbp2, active compounds read low 1 | locus YCL016C, strain dcc1, active compounds read low 0.973 | locus YCL029C, strain bik1, active compounds read low 1.01 | locus YCL061C, strain MRC1, active compounds read low 0.989 | locus YCL069W, strain vba3, active compounds read low 0.989 | locus YCR088W, strain abp1, active compounds read low 0.978 | locus YDL005C, strain med2, active compounds read low 0.982 | locus YDL035C, strain GPR1, active compounds read low 1.03 | locus YDL040C, strain nat1, active compounds read low 0.98 | locus YDL074C, strain BRE1, active compounds read low 1.01 | locus YDL101C, strain DUN1, active compounds read low 1.01 | locus YDL134C, strain PPH21, active compounds read low 1.02 | locus YDL185W, strain tfp1, active compounds read low 1.01 | locus YDL192W, strain arf1, active compounds read low 1.01 | locus YDR001C, strain nth1, active compounds read low 0.975 | locus YDR069C, strain doa4, active compounds read low 1 | locus YDR101C, strain arx1, active compounds read low 0.992 | locus YDR137W, strain rgp1, active compounds read low 1.01 | locus YDR159W, strain sac3, active compounds read low 0.989 | locus YDR162C, strain NBP2, active compounds read low 1.01 | locus YDR195W, strain ref2 0.963 | locus YDR297W, strain sur2, active compounds read low 0.993 | locus YDR318W, strain mcm21, active compounds read low 1.01 | locus YDR334W, strain swr1, active compounds read low 0.958 | locus YDR335W, strain msn5, active compounds read low 0.963 | locus YDR388W, active compounds read low 1.01 | locus YDR392W, strain spt3, active compounds read low 0.975 | locus YDR502C, strain sam2, active compounds read low 0.999 | locus YEL003W, strain gim4, active compounds read low 0.978 | locus YEL037C, strain rad23, active compounds read low 0.978 | locus YEL061C, strain CIN8 (second series), active compounds read low 0.999 | locus YEL061C, strain CIN8, active compounds read low 1.01 | locus YER015W, strain faa2, active compounds read low 0.974 | locus YER016W, strain bim1, active compounds read low 0.986 | locus YER110C, active compounds read low 1.01 | locus YER111C, strain swi4, active compounds read low 0.978 | locus YER155C, strain BEM2 (second series), active compounds read low 1 | locus YER155C, strain BEM2, active compounds read low 1.01 | locus YER167W, strain BCK2, active compounds read low 1.01 | locus YFR010W, strain ubp6, active compounds read low 0.99 | locus YGL078C, strain dbp3, active compounds read low 1 | locus YGL086W, strain mad1, active compounds read low 1.01 | locus YGL167C, strain pmr1, active compounds read low 0.981 | locus YGL173C, strain kem1, active compounds read low 0.982 | locus YGL227W, strain vid30, active compounds read low 0.997 | locus YGL240W, strain doc1, active compounds read low 0.994 | locus YGL248W, strain PDE1, active compounds read low 1.01 | locus YGL253W, strain hxk2, active compounds read low 0.991 | locus YGR135W, strain pre9, active compounds read low 1 | locus YGR229C, strain SMI1, active compounds read low 1.01 | locus YGR252W, strain gcn5, active compounds read low 0.998 | locus YHR013C, strain ard1, active compounds read low 0.96 | locus YHR027C, strain rpn1, active compounds read low 0.986 | locus YHR030C, strain SLT2, active compounds read low 1.01 and 0.993 | locus YHR079C, strain IRE1 (second series), active compounds read low 1.01 | locus YHR079C, strain IRE1, active compounds read low 0.978 | locus YHR094C, strain hxt1, active compounds read low 1.01 | locus YHR129C, strain ARP1, active compounds read low 1 | locus YHR142W, strain chs7, active compounds read low 0.978 | locus YHR200W, strain rpn10, active compounds read low 1 | locus YIL066C, strain RNR3, active compounds read low 1.01 | locus YIL073C, strain SPO22, active compounds read low 1.08 | locus YIL125W, strain kgd1, active compounds read low 1 | locus YIR030C, strain dcg1, active compounds read low 1.01 | locus YJL092W, strain hpr5, active compounds read low 0.973 | locus YJL095W, strain BCK1 (second series), active compounds read low 0.994 | locus YJL095W, strain BCK1, active compounds read low 0.987 and 0.977 | locus YJL115W, strain asf1, active compounds read low 0.977 | locus YJL129C, strain trk1, active compounds read low 0.964 | locus YJL134W, strain LCB3, active compounds read low 1.01 | locus YJL154C, strain vps35, active compounds read low 0.976 | locus YJL164C, strain tpk1, active compounds read low 1 | locus YJL166W, strain qcr8, active compounds read low 0.982 | locus YJL168C, strain set2, active compounds read low 1.01 | locus YJL187C, strain SWE1 (second series), active compounds read low 1 | locus YJR043C, strain POL32, active compounds read low 1.04 | locus YJR066W, strain TOR1, active compounds read low 0.955
